According to the supplement of paper PMC11732987, “Enantioselective OTUD7B fragment discovery through chemoproteomics screening and high-throughput optimisation” (Communications Chemistry, 2025):

How the values were obtained:
Experiment in all cases: log2 ratio of Biotin-Ahx-Ub-VS probe labelling (fragment/DMSO); higher = less target engagement (more negative = stronger competition), active = hit call of the paper (q ≤ 0.05, log2 ratio ≤ -1)
Conditions in all cases: compound concentration: 200 uM; treatment time: 3 h
ALG13 = biological target: T1, ALG13 (UniProt Q9NP73)
T1 sequence (whole entry): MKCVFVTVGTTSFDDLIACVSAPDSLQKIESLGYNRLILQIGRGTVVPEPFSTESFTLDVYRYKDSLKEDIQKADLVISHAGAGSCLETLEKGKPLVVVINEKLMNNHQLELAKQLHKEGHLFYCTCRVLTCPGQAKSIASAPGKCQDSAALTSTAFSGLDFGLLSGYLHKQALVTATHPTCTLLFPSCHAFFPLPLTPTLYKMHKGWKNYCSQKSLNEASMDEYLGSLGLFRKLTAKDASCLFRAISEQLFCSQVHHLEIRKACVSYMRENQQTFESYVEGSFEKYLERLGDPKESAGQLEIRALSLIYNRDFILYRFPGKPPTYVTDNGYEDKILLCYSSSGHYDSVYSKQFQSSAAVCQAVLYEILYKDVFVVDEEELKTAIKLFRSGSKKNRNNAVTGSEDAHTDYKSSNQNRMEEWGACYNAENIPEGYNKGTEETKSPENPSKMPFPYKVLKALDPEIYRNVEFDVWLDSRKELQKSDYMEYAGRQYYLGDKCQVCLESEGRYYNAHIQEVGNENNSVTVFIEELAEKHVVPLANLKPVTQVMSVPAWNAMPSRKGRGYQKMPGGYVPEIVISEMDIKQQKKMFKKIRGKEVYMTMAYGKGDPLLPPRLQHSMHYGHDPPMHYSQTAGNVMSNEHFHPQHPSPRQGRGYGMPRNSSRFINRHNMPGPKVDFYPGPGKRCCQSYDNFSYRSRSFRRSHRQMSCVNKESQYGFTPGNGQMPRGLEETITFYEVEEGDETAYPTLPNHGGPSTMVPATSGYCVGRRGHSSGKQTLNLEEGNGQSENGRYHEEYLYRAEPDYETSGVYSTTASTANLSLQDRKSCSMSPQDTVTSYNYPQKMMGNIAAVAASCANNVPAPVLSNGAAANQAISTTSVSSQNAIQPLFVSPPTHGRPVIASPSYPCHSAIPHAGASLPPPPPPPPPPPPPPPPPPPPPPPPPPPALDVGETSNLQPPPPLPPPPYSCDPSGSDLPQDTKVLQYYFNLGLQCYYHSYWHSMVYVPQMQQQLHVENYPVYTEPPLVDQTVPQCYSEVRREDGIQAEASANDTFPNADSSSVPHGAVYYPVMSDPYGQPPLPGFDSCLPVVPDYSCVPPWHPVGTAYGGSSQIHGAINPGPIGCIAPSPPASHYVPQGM
Summary of the method: (§1)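 Labelling with Biotin-Ahx-Ub-VS (0.5 µM final, 1 h) followed a 3 h triplicate treatment of HEK293T lysate (495 µg per sample, Tris/CHAPS/IGEPAL buffer with protease inhibitors) with fragment at 200 µM or vehicle. Labelled DUBs were NeutrAvidin-enriched, digested with LysC and trypsin, and run by diaPASEF LC-MS/MS. The values, average log2 fragment/vehicle ratios by unpaired t-test, come from global-median-normalised Spectronaut label-free quantities. Proteins with ≥2 unique peptides were used.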

ATXN3 = ATXN3 (UniProt P54252)
ATXN3, sequence (P54252 whole entry): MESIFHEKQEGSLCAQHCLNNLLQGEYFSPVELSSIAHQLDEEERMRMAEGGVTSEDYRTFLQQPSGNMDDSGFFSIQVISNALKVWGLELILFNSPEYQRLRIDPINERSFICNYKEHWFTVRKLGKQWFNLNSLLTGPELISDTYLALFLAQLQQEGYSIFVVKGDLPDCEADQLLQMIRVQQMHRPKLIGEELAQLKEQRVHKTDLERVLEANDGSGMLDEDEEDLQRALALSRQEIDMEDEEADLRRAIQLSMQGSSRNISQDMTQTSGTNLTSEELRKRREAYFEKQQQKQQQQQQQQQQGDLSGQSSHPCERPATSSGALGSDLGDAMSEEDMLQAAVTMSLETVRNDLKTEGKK
Summary of the method: as §1

BAP1 = biological target: T2, BAP1 (UniProt Q92560)
T2 sequence (whole entry): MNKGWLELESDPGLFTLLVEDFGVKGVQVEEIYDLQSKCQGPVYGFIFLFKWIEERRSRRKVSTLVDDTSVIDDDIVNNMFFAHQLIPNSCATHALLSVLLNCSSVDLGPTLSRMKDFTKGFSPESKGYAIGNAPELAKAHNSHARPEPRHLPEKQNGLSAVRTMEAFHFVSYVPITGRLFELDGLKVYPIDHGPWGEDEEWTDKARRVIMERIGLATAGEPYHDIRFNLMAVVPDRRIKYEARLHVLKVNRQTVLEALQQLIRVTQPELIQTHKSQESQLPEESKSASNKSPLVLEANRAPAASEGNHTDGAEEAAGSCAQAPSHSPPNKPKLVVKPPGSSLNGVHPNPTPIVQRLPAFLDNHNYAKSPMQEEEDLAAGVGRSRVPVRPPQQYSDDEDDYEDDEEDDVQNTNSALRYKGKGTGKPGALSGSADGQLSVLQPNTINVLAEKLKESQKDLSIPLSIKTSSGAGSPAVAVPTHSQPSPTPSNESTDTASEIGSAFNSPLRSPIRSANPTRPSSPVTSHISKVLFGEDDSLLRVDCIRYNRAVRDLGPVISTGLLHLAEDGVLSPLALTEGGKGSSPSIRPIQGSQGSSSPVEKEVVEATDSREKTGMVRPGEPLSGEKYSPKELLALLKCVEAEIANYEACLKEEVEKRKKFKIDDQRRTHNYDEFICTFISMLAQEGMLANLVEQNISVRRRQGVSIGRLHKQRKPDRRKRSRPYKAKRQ
Summary of the method: as §1

EIF3F = EIF3F (UniProt O00303)
EIF3F, sequence (O00303 whole entry): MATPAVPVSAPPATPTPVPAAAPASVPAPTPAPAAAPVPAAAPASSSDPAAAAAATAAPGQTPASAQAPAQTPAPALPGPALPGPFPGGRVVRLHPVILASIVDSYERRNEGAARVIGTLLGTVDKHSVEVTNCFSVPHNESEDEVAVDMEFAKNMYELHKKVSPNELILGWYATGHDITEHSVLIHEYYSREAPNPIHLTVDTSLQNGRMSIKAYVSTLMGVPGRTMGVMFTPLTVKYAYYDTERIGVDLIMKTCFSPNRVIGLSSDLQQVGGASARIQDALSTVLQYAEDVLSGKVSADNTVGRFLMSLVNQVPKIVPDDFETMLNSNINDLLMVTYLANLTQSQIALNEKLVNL
Summary of the method: as §1

EIF3H = EIF3H (UniProt O15372)
EIF3H, sequence (O15372 whole entry): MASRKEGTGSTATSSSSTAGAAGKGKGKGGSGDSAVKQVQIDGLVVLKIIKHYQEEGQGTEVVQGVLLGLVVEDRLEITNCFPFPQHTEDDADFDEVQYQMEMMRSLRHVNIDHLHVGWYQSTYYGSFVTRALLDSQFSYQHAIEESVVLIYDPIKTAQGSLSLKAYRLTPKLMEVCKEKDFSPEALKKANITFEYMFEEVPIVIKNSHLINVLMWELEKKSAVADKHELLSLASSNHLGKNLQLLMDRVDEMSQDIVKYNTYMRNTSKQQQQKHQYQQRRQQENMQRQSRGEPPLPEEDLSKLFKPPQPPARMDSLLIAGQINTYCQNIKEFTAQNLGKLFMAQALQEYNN
Summary of the method: as §1

FAM105A = biological target: T3, FAM105A (UniProt Q9NUU6)
T3 sequence (whole entry): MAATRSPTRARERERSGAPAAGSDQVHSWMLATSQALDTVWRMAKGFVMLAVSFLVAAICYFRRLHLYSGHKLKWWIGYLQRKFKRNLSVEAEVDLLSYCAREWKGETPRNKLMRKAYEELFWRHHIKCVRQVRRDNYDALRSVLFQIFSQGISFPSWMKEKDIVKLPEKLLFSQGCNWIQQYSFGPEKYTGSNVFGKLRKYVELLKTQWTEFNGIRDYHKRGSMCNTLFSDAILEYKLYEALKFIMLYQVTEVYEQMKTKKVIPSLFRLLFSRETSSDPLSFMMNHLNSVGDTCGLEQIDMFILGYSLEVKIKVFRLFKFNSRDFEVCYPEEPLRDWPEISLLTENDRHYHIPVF
Summary of the method: as §1

OTUB1 = OTUB1 (UniProt Q96FW1)
OTUB1, sequence (Q96FW1 whole entry): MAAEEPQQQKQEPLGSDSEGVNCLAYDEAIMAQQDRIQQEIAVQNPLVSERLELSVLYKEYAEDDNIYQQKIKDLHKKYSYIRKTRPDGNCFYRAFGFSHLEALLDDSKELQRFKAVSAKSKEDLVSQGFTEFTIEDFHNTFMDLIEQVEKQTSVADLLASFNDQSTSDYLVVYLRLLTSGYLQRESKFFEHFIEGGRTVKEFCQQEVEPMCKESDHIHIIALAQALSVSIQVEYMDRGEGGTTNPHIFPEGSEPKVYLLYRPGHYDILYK
Summary of the method: as §1

OTUD4 = biological target: T4, OTUD4 (UniProt Q01804)
T4 sequence (whole entry): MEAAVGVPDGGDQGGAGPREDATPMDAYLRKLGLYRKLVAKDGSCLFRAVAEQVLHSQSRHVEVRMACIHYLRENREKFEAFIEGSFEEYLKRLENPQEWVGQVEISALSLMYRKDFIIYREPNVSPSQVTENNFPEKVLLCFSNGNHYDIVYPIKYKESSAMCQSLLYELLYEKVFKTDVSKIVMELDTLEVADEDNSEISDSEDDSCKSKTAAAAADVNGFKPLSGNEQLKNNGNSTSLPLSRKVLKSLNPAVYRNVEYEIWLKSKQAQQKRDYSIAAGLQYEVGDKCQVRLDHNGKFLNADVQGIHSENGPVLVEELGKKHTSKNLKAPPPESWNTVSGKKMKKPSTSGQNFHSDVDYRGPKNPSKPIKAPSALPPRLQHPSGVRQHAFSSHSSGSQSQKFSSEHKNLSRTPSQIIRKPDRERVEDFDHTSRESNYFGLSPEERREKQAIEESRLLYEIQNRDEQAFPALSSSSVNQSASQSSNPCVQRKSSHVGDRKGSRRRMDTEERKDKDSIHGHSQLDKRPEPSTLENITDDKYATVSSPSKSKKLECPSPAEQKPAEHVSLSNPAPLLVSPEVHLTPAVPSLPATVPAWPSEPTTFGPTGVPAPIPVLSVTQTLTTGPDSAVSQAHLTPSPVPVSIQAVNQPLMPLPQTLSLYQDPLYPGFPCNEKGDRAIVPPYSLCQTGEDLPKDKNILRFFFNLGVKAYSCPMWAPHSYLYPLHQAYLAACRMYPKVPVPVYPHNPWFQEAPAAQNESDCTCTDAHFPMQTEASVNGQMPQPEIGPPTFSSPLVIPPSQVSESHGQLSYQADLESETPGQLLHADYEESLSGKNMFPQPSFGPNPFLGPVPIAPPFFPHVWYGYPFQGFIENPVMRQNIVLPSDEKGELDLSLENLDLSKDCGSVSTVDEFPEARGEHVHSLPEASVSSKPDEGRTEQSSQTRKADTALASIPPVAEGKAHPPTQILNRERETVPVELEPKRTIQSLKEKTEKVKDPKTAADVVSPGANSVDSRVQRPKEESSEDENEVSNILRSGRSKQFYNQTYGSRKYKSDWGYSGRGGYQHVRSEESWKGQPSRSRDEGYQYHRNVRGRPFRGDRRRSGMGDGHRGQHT
Summary of the method: as §1

OTUD5 = biological target: T5, OTUD5 (UniProt Q96G74)
T5 sequence (whole entry): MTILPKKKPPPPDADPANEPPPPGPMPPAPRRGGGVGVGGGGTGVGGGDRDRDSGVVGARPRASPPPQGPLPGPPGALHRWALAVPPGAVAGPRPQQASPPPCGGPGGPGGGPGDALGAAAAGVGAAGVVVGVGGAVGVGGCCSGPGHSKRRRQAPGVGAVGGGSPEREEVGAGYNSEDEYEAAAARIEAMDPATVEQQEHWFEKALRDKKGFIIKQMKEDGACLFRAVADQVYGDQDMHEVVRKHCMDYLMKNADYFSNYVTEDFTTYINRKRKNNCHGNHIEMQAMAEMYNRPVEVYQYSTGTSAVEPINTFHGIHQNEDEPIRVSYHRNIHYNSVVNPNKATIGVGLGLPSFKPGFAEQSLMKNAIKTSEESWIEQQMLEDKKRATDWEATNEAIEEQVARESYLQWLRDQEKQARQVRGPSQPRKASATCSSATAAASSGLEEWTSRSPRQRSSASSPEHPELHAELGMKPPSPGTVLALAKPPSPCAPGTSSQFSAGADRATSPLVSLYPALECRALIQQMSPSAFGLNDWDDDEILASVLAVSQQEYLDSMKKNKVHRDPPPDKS
Summary of the method: as §1

Measured: log2 ratio of Biotin-Ahx-Ub-VS probe labelling

Cc1nc(CNC(=O)CCl)c2ccccn12.Cl
inactive: ALG13 -0.085 | ATXN3 -0.101 | BAP1 -0.847 | EIF3F -0.26 | EIF3H 0.233 | FAM105A -0.142 | OTUB1 -0.107 | OTUD4 -0.199 | OTUD5 -0.159
